High-throughput results: PubChem BioAssay, National Center for Advancing Translational Sciences (NCATS)
Sampled rows, rich in hits. Any-hit rate of the full collection: about 3%.
RE007 growth inh: qHTS Assay for Inhibitors of the HIV-1 protein Vpr; Potency, µM (titrated, usually from 92.2 µM), for the others: at the highest dose activity change, negative = less growth, most hits filed as inhibitors; AID 651644, 2012; S. pombe RE007 Vpr strain, BacTiter-Glo ATP luminescence, 24 h; 360,000 compounds, 0.21% hits; active = well fitted falling curve with a large enough effect; inconclusive = small, poorly fitted or top-dose-only effect; inactive = no such curve, though single readings can be large or run the other way; note: nearly all actives have a fitted effect of over 50% in size
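Fission yeast strain RE007, carrying one chromosomally integrated HIV-1 vpr copy, was seeded at OD 0.01 in PMG+AL medium with 23 nL pinned compound. After 24 h at 30 °C and 99% humidity, viability was read by BacTiter-Glo luminescence.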
Tb PYK inh: qHTS of Trypanosoma Brucei Inhibitors; Potency, µM (series often up to 76.8 µM), for the others: top-dose activity, negative = inhibition, most hits filed as inhibitors; TbPYK enzyme, Kinase-Glo Plus ATP luminescence, 45 min; 410,000 compounds, 0.12% hits; pyruvate kinase (Trypanosoma brucei), Q57TT1; note: nearly all actives have a fitted effect of over 50% in size
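ADP (130 uM final) triggers the TbPYK reaction after compound addition; incubation is 45 min at room temperature. Kinase-Glo Plus is then added and luminescence imaged. Normalized data are fitted to concentration-effect curves.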
Sm TGR inh: qHTS Assay for the Inhibitors of Schistosoma Mansoni Peroxiredoxins. Schistosoma mansoni thioredoxin glutathione reductase (TGR), Q962Y6. purified TGR, DTNB reduction, TNB absorbance 405 nm. Potency, µM (highest dose often 114 µM), for the others: at the highest dose activity change, negative = inhibition, actives largely listed as inhibitors. 360,000 compounds, 3% hits; note: nearly all actives have a fitted effect of over 60% in size
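Kinetic colorimetric format: TGR-catalysed, NADPH-driven DTNB reduction monitored via TNB absorbance. Enzyme dispensed at 20 nM; compound exposure 15 min at room temperature before reaction start.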
LmPK inh: qHTS Assay for Inhibitors of Leishmania Mexicana Pyruvate Kinase (LmPK) | Q27686 | purified LmPK, Kinase-Glo ATP luminescence, 1 h | Potency, µM (series often up to 57.5 µM), for the others: top-dose activity change, negative = inhibition, most hits filed as inhibitors | 290,000 compounds, 0.37% hits | AID 1721, 2009
Target sequence (Q27686 whole entry, looked up): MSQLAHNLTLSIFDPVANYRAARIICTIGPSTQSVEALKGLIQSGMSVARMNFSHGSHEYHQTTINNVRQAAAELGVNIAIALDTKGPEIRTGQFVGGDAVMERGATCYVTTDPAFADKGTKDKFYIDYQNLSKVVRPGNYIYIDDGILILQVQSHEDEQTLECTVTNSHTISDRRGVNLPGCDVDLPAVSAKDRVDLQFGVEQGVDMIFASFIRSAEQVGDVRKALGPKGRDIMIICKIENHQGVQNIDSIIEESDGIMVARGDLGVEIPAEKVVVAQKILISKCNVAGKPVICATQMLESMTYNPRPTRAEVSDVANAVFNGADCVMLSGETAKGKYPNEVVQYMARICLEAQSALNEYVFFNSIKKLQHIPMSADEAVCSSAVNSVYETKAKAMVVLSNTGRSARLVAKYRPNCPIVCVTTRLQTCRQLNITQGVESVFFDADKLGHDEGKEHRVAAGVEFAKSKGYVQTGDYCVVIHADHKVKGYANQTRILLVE
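Purified LmPK (0.1 nM) with 0.5 mM PEP and 0.1 mM ADP in imidazole buffer pH 7.2 with MgCl2/KCl, 1 h at room temperature. ATP formed was read by luciferase luminescence and normalized to no-enzyme and uninhibited controls.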
* marks the source's active call; other numbers are inactive results; ? = inconclusive; nt = no result shown; [ ] = another dose, or the depositor's remark. Unless noted, calls come from the whole dose curve; as a rule, active = well fitted curve in the direction sought with a large enough effect; inconclusive = small, poorly fitted or top-dose-only effect, or another doubt; inactive = no such curve, though single readings can be large; an effect the other way counts as inactive or inconclusive. % is set by controls: 0 for no effect and ±100 for the full control effect; potency is the fitted concentration of half-maximal effect.

SMILES	RE007 growth inh	Tb PYK inh	Sm TGR inh	LmPK inh
COc1cc(C(=O)CC2(O)C(=O)N(Cc3ccccc3Cl)c3ccccc32)cc(OC)c1OC (stereo not given)	nt	0%	2%	nt
CC(=S)c1c(C)cc2cc(C)ccn12	3%	0%	18µM*	0%
CC(=O)c1cccc(NC(=O)c2c(C)nn(-c3ccc(F)cc3)c2-n2cccc2)c1	nt	-4%	4%	nt
CCCC(=O)N(Cc1cc(=O)[nH]c2ccccc12)c1ccc(OC)cc1	-9%	-12%	-1%	-2%
COc1cc(N2C(=O)C=CC2=O)ccc1N1C(=O)C=CC1=O	-11%	4.5µM*	nt	nt
COc1ccccc1N1C(=O)C=C(Sc2nc(C)cc(C)n2)C1=O	9%	5µM*	1µM*	?
Cc1cc(CN2CCC(n3nccc3NC(=O)c3ccccc3Cl)CC2)cc(C)c1O	-1%	-2%	45µM*	2%
CCOC(=O)c1[nH]c(C)c(CCC(=O)NC(C)c2ccccc2)c1C (stereo not given)	nt	-4%	-8%	nt
CCc1ccc(C(O)c2ncc(-c3ccc(Cl)cc3)[nH]2)cc1 (stereo not given)	-25%	4%	nt	nt
CN1[C@@H](COCc2ccccc2)C=CS1(=O)=O	3%	7%	nt	nt
O=C1NC(=O)N(c2ccccc2)C(=O)/C1=C\c1ccc([N+](=O)[O-])o1	nt	nt	8.9µM*	-17%
O=C(O)CCCCCNS(=O)(=O)/C=C/c1ccccc1	-3%	-10%	nt	3%
O=C(OCC1(COC(=O)c2cccnc2)CCCC(COC(=O)c2cccnc2)(COC(=O)c2cccnc2)C1O)c1cccnc1	nt	-7%	nt	nt
CCOC(=O)c1oc2ccccc2c1NC(=O)c1ccco1	3%	5%	1%	1%
CCOC(=O)C1=C(C)NC(=O)/C1=C\N(C)C	12%	-4%	20µM*	-4%
Cc1cccc(C)c1NC(=O)c1cc(S(N)(=O)=O)c(Cl)cc1O	nt	-4%	nt	nt
CCCCCc1c2c(cc(O)c1C(=O)O)OC(=O)c1c(cc(OC)cc1C(=O)CCCC)O2	1%	-9%	40µM*	3%
C=CCNC(=O)/C(=C\c1ccco1)NC(=O)c1ccco1	1%	-3%	-3%	-4%
CNC1=C([N+](=O)[O-])CC([N+](=O)[O-])=C(N2CCNCC2)N1C	-22%	-7%	14µM*	4%
O=C(/C=C/c1ccc(OC2CSC2)cc1)c1ccccc1	?	?	8%	25µM*
COCCNC(=S)Nc1ccc2nc(N3CCCC3)cc(C)c2c1	-27%	7%	45µM*	-5%
Cc1cc(C)nc(NC(=O)CSc2nc3ccccc3s2)n1	7%	-5%	-1%	-11%
O=C(CCl)N(C/C=C/c1ccccc1)c1ccc2c(c1)OCCO2	34%	-6%	7.1µM*	1%
CCOC(=O)c1ccccc1Nc1cc(C)nc2nc(-c3ccco3)nn12	nt	4%	18µM*	nt
CCOC(=O)c1ccc(NC(=S)N2CCN(CCN=CC3=C(O)CC(C)(C)CC3=O)CC2)cc1	37%	-2%	1.1µM*	4%
SMILES	RE007 growth inh	Tb PYK inh	Sm TGR inh	LmPK inh
CC(=O)c1ccc(S(=O)(=O)N2CCCC2)cc1	13%	-9%	45µM*	1%
CC(=O)Nc1cc2c(c([N+](=O)[O-])c1C)C(C)(C)CC2(C)C	-10%	-4%	nt	nt
Cc1ccc(C)c(CS(=O)(=O)c2cn(CC(=O)N(C(C)C)C(C)C)c3ccccc23)c1	nt	2%	-2%	nt
COc1cc(CSc2ncc(CO)n2Cc2ccc(C)cc2)cc(OC)c1	nt	-9%	-14%	nt
CN(CCO)c1cc(Sc2nc3ccccc3s2)c2nonc2c1[N+](=O)[O-]	-2%	-11%	0.32µM*	1%
CCOc1ccc(C2/C(=C(/O)c3ccc4c(c3)CC(C)O4)C(=O)C(=O)N2CCCn2ccnc2)cc1OCC (stereo not given)	-16%	2%	89µM*	-6%
N#Cc1ccccc1OCC(=O)Nc1ccc2c(c1)OCCO2	-41%	-4%	3%	nt
O=[N+]([O-])c1cccnc1-n1cnc2ccccc21	12%	-1%	-31%	-1%
CCCN1CCOC(CC(=O)Nc2ccc([N+](=O)[O-])cc2)C1=O (stereo not given)	?	5%	28µM*	0%
CCCN=C1N/C(=C\c2ccco2)C(=O)N1c1ccccc1	-20%	-4%	40µM*	-2%
CCC1CCCCN1C(=O)CSc1nc2c([nH]c3ccccc32)c(=O)n1-c1ccc(OC)cc1 (stereo not given)	nt	1%	-5%	nt
COc1cccc(CN2C(=NC(=O)C3CC3)SC3CS(=O)(=O)CC32)c1 (stereo not given)	11%	2%	-4%	-14%
COc1cccc(CCc2nnc(CCC(=O)N3CCN(Cc4ccccn4)CC3)o2)c1	6%	10%	11µM*	-1%
COc1cc(C2/C(=C(\O)c3ccc4c(c3)CC(C)O4)C(=O)C(=O)N2CCCn2ccnc2)ccc1O (stereo not given)	-1%	-5%	-33%	1%
COc1cc(C2CC(=O)Nc3c2c(C)nn3-c2nncc(-c3ccccc3)n2)cc(OC)c1OC (stereo not given)	nt	-4%	-3%	nt
C=C1C(=O)[C@@]23[C@H](O)C[C@@H]4C(C)(C)CC[C@H](O)[C@@]4(C)[C@@H]2CC[C@@H]1[C@H]3O	3%	-3%	20µM*	0%
CCCn1c(CCC(=O)Nc2cc(OC)cc(OC)c2)nc2cccnc21	nt	-2%	0%	nt
COc1cc(CN(C)CC2CCCN(CCc3cccc(C(F)(F)F)c3)C2)ccc1O (stereo not given)	1%	-4%	28µM*	2%
O=C(CSCc1ccco1)Nc1cc(C(F)(F)F)ccc1N1CCOCC1	8%	-17%	22µM*	9%
CC1Cc2cc(S(=O)(=O)CCC(=O)Nc3ccc(Cl)cc3F)ccc2N1C(=O)C1CC1 (stereo not given)	nt	-8%	-1%	nt
CCCCc1nc(S(=O)(=O)c2ccc(Cl)cc2)c(N2CCOCC2)o1	13%	0%	7.9µM*	-2%
COC(=O)CN1C(=O)[C@H]2[C@@H](c3ccc(C)o3)N3C(=O)CN(CC4CC4)C(=O)[C@@]3(C)[C@H]2C1=O	-4%	-26%	16µM*	4%
NCC(=O)NCC(=O)NC[C@H]1O[C@@H](n2cnc3c(N)ncnc32)[C@H](O)[C@@H]1O	-6%	-2%	nt	nt
CCOc1ccc(-n2c(SCC(N)=O)nc3c(oc4ccccc43)c2=O)cc1	nt	-4%	-6%	nt
COc1ccc(CCNC(=O)C(=O)NCC(c2ccco2)S(=O)(=O)c2cccs2)cc1 (stereo not given)	nt	-1%	32µM*	nt
Cc1ccc(C(=O)c2ccc([N+](=O)[O-])cc2)cc1	-15%	-10%	-4%	2%
